Bioassay records from PubChem.
LRH-1 inv ag: inverse agonists of human LRH-1 (NR5A2). O00482. HEK293T StAR-luciferase reporter, LRH-1 transfected, 24 h. inhibition, % at 3.6 µM. actives 0.13% (n = 360,000). AID 602396;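 active means inhibition above the mean inhibition of all tested compounds plus 3 SD, cut at about 73% in these data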
NCOA1 inh: inhibitors of human steroid receptor coactivator 1 (SRC1). actives 0.12% (n = 360,000). Q15788. HEK293 GAL4-SRC1 luciferase reporter, luminescence. inhibition, % at 3.6 µM;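 active means inhibition above the campaign mean plus 3 SD, with each screening campaign given its own cutoff, cut at about 60% in these data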
SRC3 inh: inhibitors of human steroid receptor coactivator 3 (SRC3); Q9Y6Q9; HEK293 GAL4-SRC3 luciferase reporter, luminescence; inhibition, % at 3.6 µM; actives 0.17% (n = 360,000); AID 588352;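 active means inhibition above a per-campaign cutoff, the mean of all compounds plus 3 SD, cut at about 60% in these data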;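 further: higher means less SRC3-driven luciferase light from the GAL4 reporter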
NCOA2 inhibitor: inhibits human steroid receptor coactivator 2; Q15596; HEK293 GAL4-SRC2 luciferase reporter, luminescence; inhibition, % at 9 µM; actives 0.17% (n = 370,000); AID 651957;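 active means inhibition above the mean inhibition of all tested compounds plus 3 SD, set per campaign, cut at about 52% in these data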
COUP-TFII inh: blocks human COUP-TFII nuclear receptor | actives 0.7% (n = 370,000) | P24468 | inhibition, % at 8.6 µM | HEK293T NGFI-A luciferase reporter, luminescence;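 active means inhibition above a per-plate cutoff, mean inhibition of test wells between control levels plus 3 SD, cut at about 38% in these data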;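 further: cells cotransfected with COUP-TFII expression vector driving the NGFI-A reporter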
VP16 Luc counter: counter-screen for COUP-TFII antagonists: inhibitors of VP16; shares compounds with COUP-TFII inh; HEK293 Gal4-VP16 luciferase reporter, luminescence; inhibition, % at 8.5 µM; actives 25% (n = 2,500); AID 687007; in the data active means inhibition above about 13%
COUP-TFII conf: COUP-TFII (NR2F2) inhibition, confirmation assay. shares compounds with COUP-TFII inh. inhibition, % at 8.5 µM. actives 45% (n = 2,500). HEK293 NGFI-A luciferase reporter, luminescence;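 active means mean inhibition over three repeats above a set limit taken from the earlier primary screen, cut at about 38% in these data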
Each line names hits and unclear results; the compound was inactive in the other large screens (follow-up assays come after a bar, where shown); ! = repeats disagree. This is a sample that favours compounds with a hit; in the whole collection about 0.83% have one here.

c1ccc(CNc2ncnc3c2oc2ccccc23)nc1	none
Cc1ccc(NC(=O)c2ccc(CS(=O)(=O)Cc3ccccc3C)o2)cc1C	none (no result: LRH-1 inv ag, NCOA1 inh, SRC3 inh)
FC(F)(F)c1ccc2nc(CNc3nc(N4CCOCC4)nc4c3ncn4-c3ccsc3)[nH]c2c1	COUP-TFII inh 69 (no result: LRH-1 inv ag, NCOA1 inh, SRC3 inh, NCOA2 inhibitor) | VP16 Luc counter 23 | COUP-TFII conf 42
Nc1ncnc(N)c1NC(=O)c1ccccc1	none (no result: LRH-1 inv ag, NCOA1 inh, SRC3 inh)
COc1ccc(C2C(C(=O)Nc3c(C)cccc3C)CCC(=O)N2c2ccc(OC)cc2)cc1 (stereo unspecified)	none (no result: LRH-1 inv ag, NCOA1 inh, SRC3 inh)
COC(=O)c1cc(-c2c(C)noc2C)c(=O)n2c1CCC2	none (no result: LRH-1 inv ag, NCOA1 inh, SRC3 inh)
NCCNC(=O)c1c(NC(=O)c2ccccc2)sc2c1CCCC2	none
CCOC(=O)c1cc2c(=Cc3ccc(N(C)C)cc3)c3ccccc3n2[n+]1C	LRH-1 inv ag 73, COUP-TFII inh 58 | VP16 Luc counter 21 | COUP-TFII conf 49
CC1CN(c2ccnc3cc(Cl)ccc23)CCN1C(=O)c1ccc(Cl)cc1 (stereo unspecified)	COUP-TFII inh 50 (no result: LRH-1 inv ag, NCOA1 inh, SRC3 inh, NCOA2 inhibitor) | VP16 Luc counter inactive | COUP-TFII conf inactive
C=C(C(=O)c1ccccc1)C(NC(C)(C)C)c1ccccc1 (stereo unspecified)	LRH-1 inv ag 73, NCOA2 inhibitor 60, COUP-TFII inh 80 | VP16 Luc counter 67 | COUP-TFII conf 92
O=C(CN[C@@H](Cc1c[nH]c2ccccc12)C(=O)NCCc1c[nH]c2ccccc12)NC1CCCCC1	none (no result: LRH-1 inv ag, NCOA1 inh, SRC3 inh, NCOA2 inhibitor)
COc1cccc(C2NC(=S)N(Cc3ccc(Br)cc3)C(C)=C2C(C)=O)c1 (stereo unspecified)	none (no result: LRH-1 inv ag, NCOA1 inh, SRC3 inh)
CN(C)S(=O)(=O)Oc1ccc(C(=O)Nc2cccc(C(F)(F)F)c2)cc1	COUP-TFII inh 54 | VP16 Luc counter inactive | COUP-TFII conf inactive
CCOC(=O)c1cnc2c(OC)cccc2c1N1CCN(c2ccccc2OC)CC1	none
C=C1C(=O)[C@]23C[C@H]1CC[C@H]2[C@]1(C)[C@@H](OC(C)=O)CC[C@@](C)(C(=O)O)[C@H]1C[C@@H]3O	none
O=C(CCNC(=O)c1ccc([N+](=O)[O-])cc1)NCCc1ccc(Cl)cc1	none
COC(=O)[C@H](C(C)C)N(CCCc1cn(Cc2ccc(C)cc2)nn1)S(=O)(=O)c1ccccc1Br	none (no result: LRH-1 inv ag, NCOA1 inh, SRC3 inh)
O=C(CNc1cccc(S(=O)(=O)N2CCCCC2)c1)Nc1ccc(C(F)(F)F)cc1	COUP-TFII inh 37.5 | VP16 Luc counter inactive | COUP-TFII conf inactive
CCCc1cc(=O)n2nc(N3CCC(C(=O)N4CCN(c5ccc(OC)cc5)CC4)CC3)sc2n1	COUP-TFII inh 56.1 | VP16 Luc counter inactive | COUP-TFII conf 64.4
COC(=O)[C@]12C[C@H](CC(=O)NCc3cccc4ccccc34)C(=O)N(Cc3ccc(Cl)cc3Cl)C1=C[C@H](C(C)C)O[C@@H]2C1CC1	none (no result: LRH-1 inv ag, NCOA1 inh, SRC3 inh)
COc1ccc(S[C@]2(C(=O)N(C)C)CC(=O)N(C(=O)/C=C/c3ccccc3)[C@@H]2c2ccc(OC)cc2)cc1	none (no result: LRH-1 inv ag, NCOA1 inh, SRC3 inh)
CCN(CC)S(=O)(=O)c1cc(NC(=O)CCCOc2ccc(C(C)=O)cc2)ccc1C	COUP-TFII inh 42 | VP16 Luc counter inactive | COUP-TFII conf inactive
CCCCCCn1c2c(c(=N)c3c1CCC3)CCC2	LRH-1 inv ag 92, NCOA1 inh 67, SRC3 inh 75, COUP-TFII inh 78 | VP16 Luc counter inactive | COUP-TFII conf 70
CCOc1ccc(C(=O)O/N=C(\N)c2ccccn2)cc1	NCOA2 inhibitor 65, COUP-TFII inh 81 | VP16 Luc counter inactive | COUP-TFII conf inactive
COc1ccc(OCCN2CCN(S(=O)(=O)c3ccccc3C(F)(F)F)CC2)cc1	COUP-TFII inh 41.0 | VP16 Luc counter inactive | COUP-TFII conf inactive
CSc1ccc(CN(C)C(=O)c2cccc(S(=O)(=O)N3CCN(Cc4ccccc4)CC3)c2)cc1	COUP-TFII inh 41.3 | VP16 Luc counter inactive | COUP-TFII conf inactive
CN(C)C(CNC(=O)c1cc(S(=O)(=O)N(C)c2ccccc2)ccc1Cl)c1cccs1 (stereo unspecified)	COUP-TFII inh 40.5 | VP16 Luc counter inactive | COUP-TFII conf inactive
O=C(CSc1nc2nc(-c3cccs3)cc(C(F)(F)F)c2c(=O)[nH]1)C(F)(F)F	COUP-TFII inh 38.1 | VP16 Luc counter inactive | COUP-TFII conf inactive
CCCn1c(NC(=O)c2cccc(S(=O)(=O)N3CCCC3)c2)nc2ccccc21	COUP-TFII inh 45 | VP16 Luc counter inactive | COUP-TFII conf inactive
Cc1sc(-c2ccccn2)nc1OC(=O)c1ccc(Cl)c(Cl)c1	none
Cn1c(=O)c2[nH]c(CCCCCCCCc3nc4ccccc4[nH]3)nc2n(C)c1=O	COUP-TFII inh 69 | VP16 Luc counter inactive | COUP-TFII conf 58
